From PubChem BioAssay (NCI) come the findings set out here.

Compounds without any hit were thinned out: in the full panel of roughly 83,000, 20% have a hit.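 Single-dose data. Exposure time 48 hours. Values below 10 considered active.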 A number with no mark means an inactive call. Active and inactive are the calls of the source.

Some test systems named below: SR leukemia; RPMI-8226 leukemia; OVCAR-8 ovarian; OVCAR-5 ovarian; SK-OV-3 ovarian; IGROV1 ovarian; OVCAR-3 ovarian; HS 578T breast; NCI/ADR-RES ovarian; T-47D breast; BT-549 breast; MDA-MB-435 melanoma; SW-620 colon; MCF7 breast; HCT-116 colon; KM12 colon; HCC-2998 colon; OVCAR-4 ovarian.
Holding throughout (assay): NCI-60 one-dose screen, 48 h (100 = growth as untreated, 0 = no growth, -100 = all killed)
Holding throughout (settings): 10 µM unless noted

With `COc1ccc([C@@H]2c3[nH]c4ccccc4c3C[C@H]3C(=O)N(C4CCN(CC5CCCCC5)CC4)CC(=O)N23)c(OC)c1`, the growth was 25.9% in the test on SR leukemia; 53.6% in the test on RPMI-8226 leukemia; 82.2% with OVCAR-8 ovarian; 94.1% with OVCAR-5 ovarian; 86.2% in the test with SK-OV-3 ovarian; 60% in the test with IGROV1 ovarian. Moreover, the growth with OVCAR-3 ovarian was 74.9%; with HS 578T breast it was 68.9%; with NCI/ADR-RES ovarian it was 76.7%; in the test with T-47D breast, 101%; in the test on BT-549 breast, 80.3%; in the test with MDA-MB-435 melanoma it was 73.6%. In addition, the growth in the test with SW-620 colon was 80.1%; with MCF7 breast, 42.6%; in the test on HCT-116 colon it was 50%; in the test with KM12 colon, 82.3%.

`CC(C)C[C@@H]1N[C@@]2(C(=O)Nc3ccccc32)[C@@H](c2ccc(F)cc2)[C@@H]1C(=O)c1ccc(O)cc1`: the growth in the test with SR leukemia is 73.5%; in the test with RPMI-8226 leukemia it was 91.2%; in the test with OVCAR-8 ovarian, 97.1%; in the test on OVCAR-5 ovarian it was 95.6%; in the test with SK-OV-3 ovarian, 108%; in the test on IGROV1 ovarian, 53.4%. The growth was 96.9% in the test on OVCAR-3 ovarian; 84.5% in the test on HS 578T breast; 94.1% in the test with NCI/ADR-RES ovarian; 76.5% in the test with T-47D breast; 113% in the test on BT-549 breast; 102% with MDA-MB-435 melanoma. For the same molecule, the growth was 101% with SW-620 colon; 92.5% in the test on MCF7 breast; 86.7% with HCT-116 colon; 108% with HCC-2998 colon; 96.1% in the test with KM12 colon.

Regarding `O=C(c1ccc(O)c(C(=O)N2Cc3ccc(OCCC[P+](c4ccccc4)(c4ccccc4)c4ccccc4)cc3C2)c1)N1Cc2cccc(F)c2C1`, the growth with SR leukemia was 54.5%; with RPMI-8226 leukemia it was 31.8%; in the test with OVCAR-8 ovarian, 77.5%; in the test with OVCAR-5 ovarian, 102%; with OVCAR-4 ovarian, 91.4%; in the test on SK-OV-3 ovarian, 114%. For the same molecule, the growth in the test with HS 578T breast was 72.4%; in the test on NCI/ADR-RES ovarian, 108%; with T-47D breast, 38.7%; with BT-549 breast, 65.9%; in the test with MDA-MB-435 melanoma, 57.1%; in the test with SW-620 colon, 76.2%. For the same molecule, the growth with MCF7 breast is 51.9%; with HCT-116 colon it was 96.9%; in the test with KM12 colon, 57.8%.

For the molecule `COc1ccc(C2CC(c3cccc(Nc4nc(Cl)nc5cc(OC)c(OC)cc45)c3)=Nc3c(N)nc(N)nc3N2)cc1` (centres undefined), the growth in the test on SR leukemia is 3.81% (active); in the test with RPMI-8226 leukemia it was 38.4%; in the test with OVCAR-8 ovarian, 70.1%; with OVCAR-5 ovarian, 111%; with SK-OV-3 ovarian it was 121%; with IGROV1 ovarian, 92.5%. Besides, the growth was 75.3% in the test on OVCAR-3 ovarian; 94.4% in the test on HS 578T breast; 92.3% in the test on NCI/ADR-RES ovarian; 81.7% in the test on T-47D breast; 83.5% in the test with MDA-MB-435 melanoma; 74% in the test with SW-620 colon. Besides, the growth is 74.4% in the test with MCF7 breast, 46.3% in the test with HCT-116 colon, 83.4% with HCC-2998 colon and 57.1% with KM12 colon.

`COc1cc(OC)c(S(N)(=O)=O)cc1C(=O)/C=C/c1ccc(C)cc1`: the growth in the test with SR leukemia is 5.66% (active); with RPMI-8226 leukemia it was 18.5%; in the test on OVCAR-8 ovarian, 31.7%; in the test on OVCAR-5 ovarian it was 13.4%; in the test with OVCAR-4 ovarian, 53.1%; in the test on SK-OV-3 ovarian, 37.6%. In addition, the growth with HS 578T breast is 21.3%; in the test on NCI/ADR-RES ovarian it was 37%; in the test on T-47D breast, 2.31% (active); in the test with BT-549 breast it was 21.2%; in the test with MDA-MB-435 melanoma it was 8.41% (active); with SW-620 colon, 6.29% (active). The growth in the test on MCF7 breast was 12.2%; with HCT-116 colon it was 11.4%; in the test on HCC-2998 colon it was 8.59% (active); in the test with KM12 colon, -1.47% (active).

In the case of `CC(C)(O)c1cncc(-c2ccc3ncnc(NCc4ccccc4)c3c2)c1`, the growth was 92.2% in the test on SR leukemia; 84.6% in the test on RPMI-8226 leukemia; 102% with OVCAR-8 ovarian; 62.5% with OVCAR-5 ovarian; 110% in the test on SK-OV-3 ovarian; 34.2% in the test on IGROV1 ovarian. Moreover, the growth with OVCAR-3 ovarian is 83.8%; in the test on HS 578T breast it was 73.2%; in the test with NCI/ADR-RES ovarian, 103%; in the test with T-47D breast, 64.2%; in the test with MDA-MB-435 melanoma it was 92.3%; in the test with SW-620 colon, 98.9%. Also, the growth with MCF7 breast is 58.5%; with HCT-116 colon, 97.8%; in the test with HCC-2998 colon it was 92.8%; in the test with KM12 colon it was 101%.

Take `O=C1C(c2ccccc2)=C(N2CCc3ccccc32)OC1(Cl)Cl`: the growth was 17.5% in the test with SR leukemia; 8.06% (active) in the test with RPMI-8226 leukemia; 74.3% in the test with OVCAR-8 ovarian; 82% in the test with OVCAR-5 ovarian; 112% in the test on SK-OV-3 ovarian; 43.5% in the test with IGROV1 ovarian. Further, the growth in the test on HS 578T breast is 66.3%; with NCI/ADR-RES ovarian, 86.7%; in the test on T-47D breast it was 10.1%; with BT-549 breast, 75.1%; with MDA-MB-435 melanoma, 85.9%; in the test with SW-620 colon, -28.8% (active). The growth in the test on MCF7 breast was 26.2%; with HCT-116 colon it was 2.36% (active); in the test with HCC-2998 colon it was 88%; with KM12 colon, 87.9%.

`Nc1nc(-c2cccc([N+](=O)[O-])c2)c(N=Nc2cccc([N+](=O)[O-])c2)s1`: the growth was 67.5% in the test on SR leukemia; 34.3% in the test on RPMI-8226 leukemia; 19.9% in the test with OVCAR-8 ovarian; 53.4% in the test with OVCAR-5 ovarian; -78% (active) in the test with SK-OV-3 ovarian; 27.6% in the test on IGROV1 ovarian. Besides, the growth was 37.6% in the test with HS 578T breast; 18.6% in the test on NCI/ADR-RES ovarian; 31% in the test with T-47D breast; -41.4% (active) in the test on BT-549 breast; 36.2% with MDA-MB-435 melanoma; 18.5% with SW-620 colon. The growth is 13.1% in the test with MCF7 breast, -44.1% (active) in the test with HCT-116 colon, 59.8% in the test with HCC-2998 colon and 48.2% with KM12 colon.

For the molecule `Cc1cc(C)cc(C(=O)Nc2cccc(C#Cc3cccc4[nH]nc(N)c34)c2)c1`, the growth with SR leukemia was 4.43% (active); with RPMI-8226 leukemia it was 47.4%; with OVCAR-8 ovarian, 53.3%; with OVCAR-5 ovarian, 73.9%; in the test with SK-OV-3 ovarian, 95.7%; in the test on IGROV1 ovarian it was 64.6%. For the same molecule, the growth with HS 578T breast was 75.7%; with NCI/ADR-RES ovarian, 59.8%; with T-47D breast, 39.4%; in the test with BT-549 breast, 115%; in the test on MDA-MB-435 melanoma, 2.35% (active); with SW-620 colon it was 38.6%. In addition, the growth was 38.1% in the test with MCF7 breast, 43.2% in the test on HCT-116 colon, 57.7% with HCC-2998 colon and 12.6% in the test on KM12 colon.
